Measured values from the supplement of paper PMC11732987, “Enantioselective OTUD7B fragment discovery through chemoproteomics screening and high-throughput optimisation” (Communications Chemistry, 2025).

Columns and labels:
Assay in all cases: log2 ratio of Biotin-Ahx-Ub-VS probe labelling (fragment/DMSO); higher = less target engagement (more negative = stronger competition), active = hit call of the paper (q ≤ 0.05, log2 ratio ≤ -1)
Conditions in all cases: compound concentration: 200 uM; treatment time: 3 h
[1] = molecular target: USP9X (UniProt Q93008)
Summary of the method: (§1)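 HEK293T lysate (495 µg per sample, in Tris/CHAPS/IGEPAL buffer with protease inhibitors) was treated in triplicate with fragment at 200 µM or with DMSO for 3 h. It was then treated with Biotin-Ahx-Ub-VS (0.5 µM final) for 1 h. Labelled DUBs were NeutrAvidin-enriched, digested with LysC and trypsin, and run by diaPASEF LC-MS/MS. Spectronaut label-free quantities were global-median-normalised. Values are average log2 ratios fragment/DMSO by unpaired t-test, using proteins with ≥2 unique peptides.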

[2] = molecular target: UniProt O00487
Summary of the method: as §1

[3] = molecular target: UniProt O00507
Summary of the method: as §1

[4] = molecular target: UniProt P51784
Summary of the method: as §1

[5] = molecular target: T1, UniProt Q5T2D3
T1 sequence (whole entry): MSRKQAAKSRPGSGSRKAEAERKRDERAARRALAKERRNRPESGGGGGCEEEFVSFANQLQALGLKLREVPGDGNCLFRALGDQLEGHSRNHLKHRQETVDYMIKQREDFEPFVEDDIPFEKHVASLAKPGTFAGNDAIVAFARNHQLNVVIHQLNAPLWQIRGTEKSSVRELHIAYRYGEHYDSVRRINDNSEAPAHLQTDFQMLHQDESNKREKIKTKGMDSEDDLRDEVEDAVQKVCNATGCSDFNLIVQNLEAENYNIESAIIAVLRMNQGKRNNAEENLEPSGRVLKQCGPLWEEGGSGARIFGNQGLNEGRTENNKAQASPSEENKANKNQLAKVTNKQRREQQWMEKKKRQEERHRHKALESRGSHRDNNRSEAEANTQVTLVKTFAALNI
Summary of the method: as §1

[6] = molecular target: T2, UniProt Q8TE49
T2 sequence (whole entry): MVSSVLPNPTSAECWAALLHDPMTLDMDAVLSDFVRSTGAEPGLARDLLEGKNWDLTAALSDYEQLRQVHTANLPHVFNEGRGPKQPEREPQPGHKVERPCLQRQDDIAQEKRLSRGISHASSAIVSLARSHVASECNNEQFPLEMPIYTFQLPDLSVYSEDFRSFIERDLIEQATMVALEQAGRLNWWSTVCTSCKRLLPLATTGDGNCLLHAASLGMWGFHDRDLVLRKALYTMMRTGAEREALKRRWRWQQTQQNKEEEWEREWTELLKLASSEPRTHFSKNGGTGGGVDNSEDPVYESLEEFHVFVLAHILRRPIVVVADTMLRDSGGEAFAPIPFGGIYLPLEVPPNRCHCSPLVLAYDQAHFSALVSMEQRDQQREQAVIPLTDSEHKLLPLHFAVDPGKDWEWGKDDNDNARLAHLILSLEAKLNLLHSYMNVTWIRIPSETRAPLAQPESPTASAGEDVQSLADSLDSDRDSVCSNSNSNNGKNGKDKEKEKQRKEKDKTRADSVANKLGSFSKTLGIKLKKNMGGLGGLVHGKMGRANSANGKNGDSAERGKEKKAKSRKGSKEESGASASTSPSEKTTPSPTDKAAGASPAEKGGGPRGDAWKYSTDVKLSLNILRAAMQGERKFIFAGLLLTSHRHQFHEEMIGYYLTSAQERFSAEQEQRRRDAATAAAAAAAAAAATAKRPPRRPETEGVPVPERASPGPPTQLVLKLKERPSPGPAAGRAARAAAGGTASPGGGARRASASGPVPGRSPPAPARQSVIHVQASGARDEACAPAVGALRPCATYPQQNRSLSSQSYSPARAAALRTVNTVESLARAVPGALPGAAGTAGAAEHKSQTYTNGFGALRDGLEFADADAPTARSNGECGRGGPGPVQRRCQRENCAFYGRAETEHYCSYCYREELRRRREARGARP
Summary of the method: as §1

[7] = molecular target: T3, UniProt Q9P2H5
T3 sequence (whole entry): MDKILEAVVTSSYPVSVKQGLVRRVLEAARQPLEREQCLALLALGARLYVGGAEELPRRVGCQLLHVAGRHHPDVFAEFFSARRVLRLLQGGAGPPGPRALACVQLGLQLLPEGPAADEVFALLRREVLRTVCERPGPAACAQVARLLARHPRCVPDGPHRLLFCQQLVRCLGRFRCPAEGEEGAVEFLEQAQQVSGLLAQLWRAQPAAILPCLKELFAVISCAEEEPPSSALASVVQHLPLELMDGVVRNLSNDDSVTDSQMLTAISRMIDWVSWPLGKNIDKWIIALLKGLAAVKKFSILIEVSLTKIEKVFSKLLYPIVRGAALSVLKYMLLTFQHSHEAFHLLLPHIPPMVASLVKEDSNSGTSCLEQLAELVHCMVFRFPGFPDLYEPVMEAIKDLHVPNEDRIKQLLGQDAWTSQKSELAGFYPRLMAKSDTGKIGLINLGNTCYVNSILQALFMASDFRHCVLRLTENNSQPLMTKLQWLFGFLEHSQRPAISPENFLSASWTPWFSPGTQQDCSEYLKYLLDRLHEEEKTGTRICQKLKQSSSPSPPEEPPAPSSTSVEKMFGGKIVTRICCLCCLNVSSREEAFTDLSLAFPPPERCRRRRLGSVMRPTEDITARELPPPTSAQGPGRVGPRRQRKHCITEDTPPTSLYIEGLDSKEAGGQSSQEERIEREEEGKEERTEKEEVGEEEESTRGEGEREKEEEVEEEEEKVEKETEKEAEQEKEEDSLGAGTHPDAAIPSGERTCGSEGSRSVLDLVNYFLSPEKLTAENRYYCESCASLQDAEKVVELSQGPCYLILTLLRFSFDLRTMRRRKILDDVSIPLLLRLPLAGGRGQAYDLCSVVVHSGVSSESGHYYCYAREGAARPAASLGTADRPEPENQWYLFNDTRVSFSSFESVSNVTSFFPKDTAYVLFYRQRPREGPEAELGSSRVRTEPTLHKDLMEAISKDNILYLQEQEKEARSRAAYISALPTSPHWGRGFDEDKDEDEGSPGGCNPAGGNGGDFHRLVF
Summary of the method: as §1

[8] = molecular target: T4, UniProt Q9UGI0
T4 sequence (whole entry): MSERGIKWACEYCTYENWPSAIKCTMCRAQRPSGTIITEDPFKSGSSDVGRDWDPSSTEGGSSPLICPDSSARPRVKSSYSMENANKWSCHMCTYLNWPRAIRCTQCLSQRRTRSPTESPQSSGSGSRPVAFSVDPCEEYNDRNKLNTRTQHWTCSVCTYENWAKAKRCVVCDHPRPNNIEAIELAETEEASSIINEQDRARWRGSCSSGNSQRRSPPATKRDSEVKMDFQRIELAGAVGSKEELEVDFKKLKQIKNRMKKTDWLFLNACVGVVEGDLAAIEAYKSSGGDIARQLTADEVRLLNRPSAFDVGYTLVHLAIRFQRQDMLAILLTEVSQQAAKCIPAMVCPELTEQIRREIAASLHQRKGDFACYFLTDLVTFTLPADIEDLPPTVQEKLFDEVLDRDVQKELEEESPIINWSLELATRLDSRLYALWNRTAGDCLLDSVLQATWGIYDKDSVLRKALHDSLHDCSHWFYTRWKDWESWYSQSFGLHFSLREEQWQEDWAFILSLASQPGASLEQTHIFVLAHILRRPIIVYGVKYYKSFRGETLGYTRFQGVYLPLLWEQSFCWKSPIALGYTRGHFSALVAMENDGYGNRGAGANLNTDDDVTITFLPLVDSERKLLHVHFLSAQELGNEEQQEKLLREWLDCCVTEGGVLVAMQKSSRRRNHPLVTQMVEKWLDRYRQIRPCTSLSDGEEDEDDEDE
Summary of the method: as §1

[9] = molecular target: T5, YOD1 (UniProt Q5VVQ6)
T5 sequence (whole entry): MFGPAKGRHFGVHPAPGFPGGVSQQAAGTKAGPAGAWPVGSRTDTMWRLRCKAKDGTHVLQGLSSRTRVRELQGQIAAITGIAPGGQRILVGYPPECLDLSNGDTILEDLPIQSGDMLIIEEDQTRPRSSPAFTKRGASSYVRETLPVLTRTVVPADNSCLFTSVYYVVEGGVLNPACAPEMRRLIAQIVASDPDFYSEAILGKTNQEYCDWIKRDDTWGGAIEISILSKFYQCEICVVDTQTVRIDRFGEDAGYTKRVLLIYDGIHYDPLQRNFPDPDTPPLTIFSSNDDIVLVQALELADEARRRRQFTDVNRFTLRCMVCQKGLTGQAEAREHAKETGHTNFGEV
Summary of the method: as §1

Measured: log2 ratio of Biotin-Ahx-Ub-VS probe labelling

Chain of UniProt P51784 (P51784 whole entry): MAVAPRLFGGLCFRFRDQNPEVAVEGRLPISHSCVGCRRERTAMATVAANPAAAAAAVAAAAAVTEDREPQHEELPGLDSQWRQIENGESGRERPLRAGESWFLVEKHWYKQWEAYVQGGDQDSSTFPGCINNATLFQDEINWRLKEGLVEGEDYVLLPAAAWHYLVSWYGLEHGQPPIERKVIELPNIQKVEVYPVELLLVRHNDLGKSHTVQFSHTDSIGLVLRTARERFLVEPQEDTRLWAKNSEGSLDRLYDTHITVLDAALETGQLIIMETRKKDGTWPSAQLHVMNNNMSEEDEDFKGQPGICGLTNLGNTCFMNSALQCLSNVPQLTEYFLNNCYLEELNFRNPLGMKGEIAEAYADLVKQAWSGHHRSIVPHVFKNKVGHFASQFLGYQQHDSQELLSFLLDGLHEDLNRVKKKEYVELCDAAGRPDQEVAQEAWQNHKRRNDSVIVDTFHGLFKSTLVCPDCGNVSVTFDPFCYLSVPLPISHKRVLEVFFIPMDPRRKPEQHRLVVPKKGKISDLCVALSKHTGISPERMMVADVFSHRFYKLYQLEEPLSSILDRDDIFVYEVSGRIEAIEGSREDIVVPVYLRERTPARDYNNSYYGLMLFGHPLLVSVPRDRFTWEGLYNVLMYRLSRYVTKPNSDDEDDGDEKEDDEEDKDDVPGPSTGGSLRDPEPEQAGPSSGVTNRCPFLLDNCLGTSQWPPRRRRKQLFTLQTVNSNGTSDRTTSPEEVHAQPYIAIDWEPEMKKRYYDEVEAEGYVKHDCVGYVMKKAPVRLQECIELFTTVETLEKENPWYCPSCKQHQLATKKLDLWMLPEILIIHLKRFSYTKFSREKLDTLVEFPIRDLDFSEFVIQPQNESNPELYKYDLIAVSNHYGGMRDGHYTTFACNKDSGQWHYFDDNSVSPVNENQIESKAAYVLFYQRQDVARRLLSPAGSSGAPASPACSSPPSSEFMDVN
Chain of USP9X (Q93008 whole entry, the tested form may be a part): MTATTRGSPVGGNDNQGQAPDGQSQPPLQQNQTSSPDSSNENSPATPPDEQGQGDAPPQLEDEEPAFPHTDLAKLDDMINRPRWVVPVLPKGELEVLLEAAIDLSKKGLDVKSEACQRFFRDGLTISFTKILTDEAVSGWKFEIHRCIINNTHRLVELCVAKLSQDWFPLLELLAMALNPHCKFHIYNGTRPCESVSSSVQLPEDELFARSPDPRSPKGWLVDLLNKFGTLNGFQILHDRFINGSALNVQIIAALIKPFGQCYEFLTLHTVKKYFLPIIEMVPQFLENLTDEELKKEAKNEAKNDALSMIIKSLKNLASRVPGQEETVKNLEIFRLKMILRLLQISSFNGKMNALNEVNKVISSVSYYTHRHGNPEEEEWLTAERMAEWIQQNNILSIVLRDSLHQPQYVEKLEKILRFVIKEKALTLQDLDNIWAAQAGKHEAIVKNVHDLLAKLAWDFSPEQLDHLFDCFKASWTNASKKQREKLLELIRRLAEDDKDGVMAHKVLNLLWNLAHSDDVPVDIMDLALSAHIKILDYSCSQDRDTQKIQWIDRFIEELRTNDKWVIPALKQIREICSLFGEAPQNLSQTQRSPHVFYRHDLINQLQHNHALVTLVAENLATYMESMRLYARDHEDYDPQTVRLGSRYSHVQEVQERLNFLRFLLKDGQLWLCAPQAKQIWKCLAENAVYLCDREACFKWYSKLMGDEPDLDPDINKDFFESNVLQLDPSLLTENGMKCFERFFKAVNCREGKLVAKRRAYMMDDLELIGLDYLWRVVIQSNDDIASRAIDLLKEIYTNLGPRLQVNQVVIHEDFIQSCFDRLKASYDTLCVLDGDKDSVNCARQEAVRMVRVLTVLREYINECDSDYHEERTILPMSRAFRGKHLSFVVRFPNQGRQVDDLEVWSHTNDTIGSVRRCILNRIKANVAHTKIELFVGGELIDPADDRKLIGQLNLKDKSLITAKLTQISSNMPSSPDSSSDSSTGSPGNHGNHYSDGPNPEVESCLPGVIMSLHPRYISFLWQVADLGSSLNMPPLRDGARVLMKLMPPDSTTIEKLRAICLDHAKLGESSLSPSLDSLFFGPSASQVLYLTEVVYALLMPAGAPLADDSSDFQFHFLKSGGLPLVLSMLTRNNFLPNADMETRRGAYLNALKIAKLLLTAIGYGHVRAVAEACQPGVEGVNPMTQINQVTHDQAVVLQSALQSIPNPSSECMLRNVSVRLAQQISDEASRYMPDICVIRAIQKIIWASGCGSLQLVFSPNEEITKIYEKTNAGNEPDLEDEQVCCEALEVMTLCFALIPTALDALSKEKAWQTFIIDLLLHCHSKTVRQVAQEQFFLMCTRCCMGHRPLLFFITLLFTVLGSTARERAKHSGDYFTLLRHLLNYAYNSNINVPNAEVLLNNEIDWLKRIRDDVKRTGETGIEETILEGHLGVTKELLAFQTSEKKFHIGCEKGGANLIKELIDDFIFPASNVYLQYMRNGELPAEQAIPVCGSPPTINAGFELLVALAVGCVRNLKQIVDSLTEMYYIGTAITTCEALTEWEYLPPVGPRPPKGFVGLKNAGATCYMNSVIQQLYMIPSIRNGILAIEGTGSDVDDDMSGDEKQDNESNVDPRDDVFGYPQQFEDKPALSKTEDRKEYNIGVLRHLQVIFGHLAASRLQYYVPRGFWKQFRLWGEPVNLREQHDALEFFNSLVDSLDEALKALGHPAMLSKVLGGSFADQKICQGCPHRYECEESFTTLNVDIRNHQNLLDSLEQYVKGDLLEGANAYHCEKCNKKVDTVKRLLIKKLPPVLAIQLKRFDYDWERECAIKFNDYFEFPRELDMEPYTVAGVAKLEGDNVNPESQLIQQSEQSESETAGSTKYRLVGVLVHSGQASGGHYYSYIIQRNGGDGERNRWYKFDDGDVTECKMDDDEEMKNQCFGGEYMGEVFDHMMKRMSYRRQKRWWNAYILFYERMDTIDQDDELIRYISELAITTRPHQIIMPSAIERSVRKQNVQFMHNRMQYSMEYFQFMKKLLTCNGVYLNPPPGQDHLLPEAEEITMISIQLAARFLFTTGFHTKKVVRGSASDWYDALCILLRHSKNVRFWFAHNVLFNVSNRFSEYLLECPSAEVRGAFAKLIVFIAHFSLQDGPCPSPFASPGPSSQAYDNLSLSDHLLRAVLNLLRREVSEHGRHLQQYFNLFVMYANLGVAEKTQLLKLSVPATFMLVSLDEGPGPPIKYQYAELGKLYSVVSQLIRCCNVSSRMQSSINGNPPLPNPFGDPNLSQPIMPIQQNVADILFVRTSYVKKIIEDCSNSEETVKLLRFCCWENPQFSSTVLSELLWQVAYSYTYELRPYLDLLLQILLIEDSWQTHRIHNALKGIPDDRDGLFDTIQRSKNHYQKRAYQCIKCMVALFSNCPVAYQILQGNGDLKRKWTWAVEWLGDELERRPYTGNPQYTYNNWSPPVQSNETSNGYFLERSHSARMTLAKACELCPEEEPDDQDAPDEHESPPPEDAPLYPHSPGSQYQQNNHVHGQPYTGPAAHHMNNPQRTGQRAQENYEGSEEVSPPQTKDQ
Chain of UniProt O00487 (O00487 whole entry): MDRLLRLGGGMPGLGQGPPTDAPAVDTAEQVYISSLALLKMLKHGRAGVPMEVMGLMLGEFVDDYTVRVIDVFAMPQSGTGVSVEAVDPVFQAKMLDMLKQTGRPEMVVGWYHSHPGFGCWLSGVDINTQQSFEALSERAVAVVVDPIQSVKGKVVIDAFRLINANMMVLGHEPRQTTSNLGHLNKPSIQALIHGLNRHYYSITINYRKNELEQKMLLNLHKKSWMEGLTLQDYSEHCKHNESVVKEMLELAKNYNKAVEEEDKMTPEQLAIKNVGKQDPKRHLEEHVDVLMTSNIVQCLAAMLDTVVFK

Cl.O=C(CCl)N1CCN(Cc2ccccc2)CC1
inactive: [1] -0.369 | [2] -0.299 | [3] -0.496 | [4] 0.0203 | [5] -0.213 | [6] -0.391 | [7] 0.0502 | [8] -0.536 | [9] -0.381
